Inconclusive results are not listed. Calls of active or inactive are those of the source. Rule for the calls: active = hit-call score of the fitted dose curve at least 0.9, where 1 is the maximum; inconclusive = response in the unintended direction; inactive = score below 0.9.

Sequence of Estrogen receptor (Homo sapiens) (P03372 whole entry, looked up): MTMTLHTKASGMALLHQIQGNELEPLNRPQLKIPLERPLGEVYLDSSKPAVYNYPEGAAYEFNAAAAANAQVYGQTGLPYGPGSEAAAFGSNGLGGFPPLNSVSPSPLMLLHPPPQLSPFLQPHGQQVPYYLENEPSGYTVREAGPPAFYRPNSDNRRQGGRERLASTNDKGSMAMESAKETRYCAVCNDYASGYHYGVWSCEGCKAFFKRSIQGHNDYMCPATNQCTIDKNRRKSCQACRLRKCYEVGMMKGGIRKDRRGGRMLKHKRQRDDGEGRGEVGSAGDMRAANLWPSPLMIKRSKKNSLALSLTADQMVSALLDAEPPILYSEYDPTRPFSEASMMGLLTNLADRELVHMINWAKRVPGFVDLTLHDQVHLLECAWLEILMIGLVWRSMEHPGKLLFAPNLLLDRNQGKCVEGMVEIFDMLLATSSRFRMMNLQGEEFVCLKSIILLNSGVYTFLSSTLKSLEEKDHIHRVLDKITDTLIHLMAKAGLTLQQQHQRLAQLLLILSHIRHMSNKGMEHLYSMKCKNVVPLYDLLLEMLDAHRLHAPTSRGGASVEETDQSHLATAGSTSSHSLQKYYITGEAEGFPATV

This assay concerns the target Estrogen receptor (Homo sapiens) (UniProt P03372). In words: ERF_TW_NR_COA_hESR1: Eurofins (ERF) Nuclear Receptor (NR) Functional Coactivator Assay for human Estrogen Receptor alpha (ERa) Agonism. Here is the method: ERF_TW_NR_COA_hESR1 is a biochemical, single-readout assay that uses extracted gene-proteins in a cell-free assay. Measurements were taken 0.16 hours after chemical dosing in a 96-well plate. See ERalpha Human Estrogen NHR Functional Agonist Coactivator Assay, Panlabs.ERF_TW_NR_COA_hESR1 is an assay component calculated from the ERF_TW_NR_COA_hESR1 assay. It is designed to measure FRET using a type of binding reporter as detected by fluorescence intensity of estriol with fluorimetry technology.Data from the assay component ERF_TW_NR_COA_hESR1 was analyzed at the assay endpoint, ERF_TW_NR_COA_hESR1, in the positive analysis fitting direction relative to DMSO as the negative control and baseline of activity. Using a type of binding reporter, gain-of-signal activity can be used to understand changes in binding as they relate to gene ESR1. To generalize the intended target to other relatable targets, this assay endpoint is annotated to the nuclear receptor intended target family, where the subfamily is steroid.
Test compound and/or vehicle is incubated with the 7 nM estrogen receptor alpha (ERalpha)-LBD and coactivator peptide for 10 minutes at RT. Determination of the amount of complex formed is read spectrofluorimetrically at 520 nm/490 nm. Test compound-induced increase fluorescence by 50 percent or more (>/=50%) relative to the 1 uM Estriol response indicates possible ERalpha receptor agonist activity.
As a reminder, the AC50 is the concentration giving half of the maximal activity seen. As for `OCC(F)(F)OC(F)(F)C(F)(F)OC(F)(F)C(F)(F)OC(F)(F)CO`, the AC50 is 3.43 µM (active).

With `OCC(F)(F)OC(F)(F)C(F)(F)OC(F)(F)C(F)(F)OC(F)(F)F`, the compound was called inactive.

With `NS(=O)(=O)C(F)(F)C(F)(F)C(F)(F)C(F)(F)C(F)(F)C(F)(F)C(F)(F)C(F)(F)F`, the compound was called inactive.

The values above are taken from PubChem BioAssay AID2284377 (EPA ToxCast).
